# According to PMC7862700, “An all-to-all approach to the identification of sequence-specific readers for epigenetic DNA modifications on cytosine”:
# How the values were obtained:
# Assay in all cases: DAPPL (digital affinity profiling via proximity ligation, sequencing); 10 mM Tris-HCl pH 7.5, 50 mM NaCl, 1 mM DTT, 4% glycerol, room temperature, 30 min; GST-TFs on glutathione beads, 16-mer random dsDNA library, 0.1% formaldehyde crosslink after washing; high values mean tight binding
# FLI1 = biological target: T1, FLI1 (Homo sapiens, UniProt Q01543 1-452); conditions: protein: recombinant; tags: N-terminal GST; dsDNA, one strand shown
# T1 sequence: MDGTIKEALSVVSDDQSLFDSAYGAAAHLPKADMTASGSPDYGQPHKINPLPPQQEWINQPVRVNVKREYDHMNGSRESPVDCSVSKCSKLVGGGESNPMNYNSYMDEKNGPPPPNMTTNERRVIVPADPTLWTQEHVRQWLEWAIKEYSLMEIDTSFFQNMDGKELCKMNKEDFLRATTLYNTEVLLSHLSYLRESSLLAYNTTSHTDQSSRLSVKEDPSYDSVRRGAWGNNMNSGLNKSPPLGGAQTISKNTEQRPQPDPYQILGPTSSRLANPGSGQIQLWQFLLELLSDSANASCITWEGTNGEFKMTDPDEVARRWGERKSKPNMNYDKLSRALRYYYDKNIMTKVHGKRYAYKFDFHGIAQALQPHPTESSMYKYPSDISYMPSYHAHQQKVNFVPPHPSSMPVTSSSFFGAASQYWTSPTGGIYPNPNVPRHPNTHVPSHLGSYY
# How it was run: (§1)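 Human transcription factors were made in yeast as GST fusions, captured on glutathione beads and barcoded with DNA. With a tag-only sample included, the pool was incubated with 200 nmole of a random double-stranded 16-mer DNA library in Tris/NaCl/DTT/glycerol buffer at room temperature for 30 min, then crosslinked with 0.1% formaldehyde after washing, ligated by proximity, amplified and sequenced. For binding signal, each hexamer's read frequency for a factor is divided by its frequency for the tag-only sample.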
# ELK1 = biological target: T2, ELK1 (Homo sapiens, UniProt P19419 1-428); conditions: protein: recombinant; tags: N-terminal GST; dsDNA, one strand shown
# T2 sequence: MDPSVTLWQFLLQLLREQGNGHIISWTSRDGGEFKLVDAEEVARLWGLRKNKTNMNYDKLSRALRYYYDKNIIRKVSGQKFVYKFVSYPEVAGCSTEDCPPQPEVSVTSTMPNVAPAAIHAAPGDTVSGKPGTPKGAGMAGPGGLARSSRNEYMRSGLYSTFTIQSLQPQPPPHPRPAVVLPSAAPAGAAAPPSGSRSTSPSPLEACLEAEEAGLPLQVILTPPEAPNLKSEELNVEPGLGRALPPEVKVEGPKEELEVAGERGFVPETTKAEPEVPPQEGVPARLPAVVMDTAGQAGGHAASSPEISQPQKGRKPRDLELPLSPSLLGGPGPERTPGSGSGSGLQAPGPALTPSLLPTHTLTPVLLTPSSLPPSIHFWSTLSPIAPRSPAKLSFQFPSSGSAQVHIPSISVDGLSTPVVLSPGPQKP
# How it was run: as §1
# GABPA = biological target: T3, GABPA (Homo sapiens, UniProt Q06546 1-454); conditions: protein: recombinant; tags: N-terminal GST; dsDNA, one strand shown
# T3 sequence: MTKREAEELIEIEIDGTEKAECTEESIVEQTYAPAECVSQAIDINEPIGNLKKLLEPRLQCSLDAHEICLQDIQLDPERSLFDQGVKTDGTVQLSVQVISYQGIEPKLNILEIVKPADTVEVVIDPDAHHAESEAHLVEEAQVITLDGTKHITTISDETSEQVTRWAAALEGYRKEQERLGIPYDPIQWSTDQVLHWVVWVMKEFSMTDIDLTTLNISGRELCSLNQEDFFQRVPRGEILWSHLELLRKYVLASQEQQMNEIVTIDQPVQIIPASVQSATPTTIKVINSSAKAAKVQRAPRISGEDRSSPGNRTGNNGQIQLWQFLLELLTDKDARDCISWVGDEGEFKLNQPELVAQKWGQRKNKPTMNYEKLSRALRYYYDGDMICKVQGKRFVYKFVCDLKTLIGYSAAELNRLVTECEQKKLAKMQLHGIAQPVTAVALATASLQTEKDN
# How it was run: as §1
# ERG = biological target: T4, ERG (Homo sapiens, UniProt P11308 1-479); conditions: protein: recombinant; tags: N-terminal GST; dsDNA, one strand shown
# T4 sequence: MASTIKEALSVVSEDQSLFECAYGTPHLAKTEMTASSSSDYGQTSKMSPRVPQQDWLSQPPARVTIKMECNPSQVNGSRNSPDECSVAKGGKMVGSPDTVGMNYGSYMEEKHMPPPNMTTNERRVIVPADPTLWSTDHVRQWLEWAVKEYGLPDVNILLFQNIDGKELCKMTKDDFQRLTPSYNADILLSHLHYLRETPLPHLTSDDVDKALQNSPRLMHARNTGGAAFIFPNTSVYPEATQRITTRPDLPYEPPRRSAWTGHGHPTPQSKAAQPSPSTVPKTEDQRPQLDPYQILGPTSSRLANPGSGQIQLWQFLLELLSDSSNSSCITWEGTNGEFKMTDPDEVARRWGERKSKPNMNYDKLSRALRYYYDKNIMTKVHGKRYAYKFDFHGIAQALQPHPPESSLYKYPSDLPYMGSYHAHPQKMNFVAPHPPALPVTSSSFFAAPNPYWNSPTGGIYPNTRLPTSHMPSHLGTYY
# How it was run: as §1
# ELF1 = ELF1 (Homo sapiens, UniProt P32519 1-619); conditions: protein: recombinant; tags: N-terminal GST; dsDNA, one strand shown
# How it was run: as §1
# EHF = biological target: T5, EHF (Homo sapiens, UniProt Q9NZC4 1-300); conditions: protein: recombinant; tags: N-terminal GST; dsDNA, one strand shown
# T5 sequence: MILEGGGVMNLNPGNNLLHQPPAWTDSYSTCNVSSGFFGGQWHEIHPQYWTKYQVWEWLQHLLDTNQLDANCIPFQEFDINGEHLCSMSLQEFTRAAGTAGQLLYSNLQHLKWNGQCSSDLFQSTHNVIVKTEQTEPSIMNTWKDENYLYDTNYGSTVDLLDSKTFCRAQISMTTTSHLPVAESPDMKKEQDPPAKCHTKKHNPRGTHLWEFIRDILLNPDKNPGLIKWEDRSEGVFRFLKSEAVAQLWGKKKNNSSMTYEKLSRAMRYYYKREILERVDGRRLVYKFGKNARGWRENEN
# How it was run: as §1
# SPI1 = SPI1 (Homo sapiens, UniProt P17947 1-270); conditions: protein: recombinant; tags: N-terminal GST; dsDNA, one strand shown
# How it was run: as §1
# SPIB = SPIB (Homo sapiens, UniProt Q01892 1-262); conditions: protein: recombinant; tags: N-terminal GST; dsDNA, one strand shown
# How it was run: as §1
# ELK3 = biological target: T6, ELK3 (Homo sapiens, UniProt P41970 1-407); conditions: protein: recombinant; tags: N-terminal GST; dsDNA, one strand shown
# T6 sequence: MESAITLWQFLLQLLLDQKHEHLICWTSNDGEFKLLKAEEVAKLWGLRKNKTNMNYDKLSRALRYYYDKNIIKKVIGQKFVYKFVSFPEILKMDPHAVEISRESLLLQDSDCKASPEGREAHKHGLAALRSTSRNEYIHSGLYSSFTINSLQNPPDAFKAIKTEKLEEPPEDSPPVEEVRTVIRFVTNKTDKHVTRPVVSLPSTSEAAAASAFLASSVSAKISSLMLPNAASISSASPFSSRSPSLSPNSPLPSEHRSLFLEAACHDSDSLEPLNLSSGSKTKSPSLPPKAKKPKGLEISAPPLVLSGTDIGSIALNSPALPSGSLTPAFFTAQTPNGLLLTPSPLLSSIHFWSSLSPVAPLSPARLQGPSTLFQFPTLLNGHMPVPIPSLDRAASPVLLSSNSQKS
# How it was run: as §1
# FEV = biological target: T7, FEV (Homo sapiens, UniProt Q99581 1-238); conditions: protein: recombinant; tags: N-terminal GST; dsDNA, one strand shown
# T7 sequence: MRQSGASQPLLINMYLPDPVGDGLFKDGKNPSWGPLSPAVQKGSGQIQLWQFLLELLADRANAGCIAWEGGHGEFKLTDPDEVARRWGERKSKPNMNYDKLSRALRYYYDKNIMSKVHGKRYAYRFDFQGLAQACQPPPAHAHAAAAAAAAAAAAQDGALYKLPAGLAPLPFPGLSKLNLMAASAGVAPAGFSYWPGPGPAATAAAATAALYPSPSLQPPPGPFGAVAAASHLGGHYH
# How it was run: as §1
# ETV5 = ETV5 (Homo sapiens, UniProt P41161 1-510); conditions: protein: recombinant; tags: N-terminal GST; dsDNA, one strand shown
# How it was run: as §1
# HSF1 = HSF1 (Homo sapiens, UniProt Q00613 1-529); conditions: protein: recombinant; tags: N-terminal GST; chain copies: 3; dsDNA, one strand shown
# How it was run: as §1
# SPIC = biological target: T8, SPIC (Homo sapiens, UniProt Q8N5J4 1-248); conditions: protein: recombinant; tags: N-terminal GST; dsDNA, one strand shown
# T8 sequence: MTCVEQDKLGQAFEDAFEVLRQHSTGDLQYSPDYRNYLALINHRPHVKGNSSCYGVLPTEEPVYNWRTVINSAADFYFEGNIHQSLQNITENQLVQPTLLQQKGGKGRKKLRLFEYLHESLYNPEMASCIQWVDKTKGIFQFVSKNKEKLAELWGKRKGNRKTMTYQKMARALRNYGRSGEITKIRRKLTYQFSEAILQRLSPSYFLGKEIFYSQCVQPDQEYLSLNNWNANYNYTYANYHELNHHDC
# How it was run: as §1
# ELF4 = ELF4 (Homo sapiens, UniProt Q99607 1-663); conditions: protein: recombinant; tags: N-terminal GST; dsDNA, one strand shown
# How it was run: as §1
# ELK4 = biological target: T9, ELK4 (Homo sapiens, UniProt P28324-2 1-405); conditions: protein: recombinant; tags: N-terminal GST; dsDNA, one strand shown
# T9 sequence: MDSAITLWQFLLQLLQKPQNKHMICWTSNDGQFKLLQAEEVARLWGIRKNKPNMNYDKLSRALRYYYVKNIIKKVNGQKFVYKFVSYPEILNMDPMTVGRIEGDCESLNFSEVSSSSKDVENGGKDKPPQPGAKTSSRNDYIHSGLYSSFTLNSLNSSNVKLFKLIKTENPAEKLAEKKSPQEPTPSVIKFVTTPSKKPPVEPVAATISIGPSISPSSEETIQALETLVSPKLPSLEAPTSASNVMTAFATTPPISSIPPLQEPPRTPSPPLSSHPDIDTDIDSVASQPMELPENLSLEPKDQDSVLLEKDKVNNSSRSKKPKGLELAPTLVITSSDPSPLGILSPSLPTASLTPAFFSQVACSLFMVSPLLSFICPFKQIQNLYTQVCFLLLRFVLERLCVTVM
# How it was run: as §1
# ETV2 = biological target: T10, ETV2 (Homo sapiens, UniProt O00321 1-342); conditions: protein: recombinant; tags: N-terminal GST; dsDNA, one strand shown
# T10 sequence: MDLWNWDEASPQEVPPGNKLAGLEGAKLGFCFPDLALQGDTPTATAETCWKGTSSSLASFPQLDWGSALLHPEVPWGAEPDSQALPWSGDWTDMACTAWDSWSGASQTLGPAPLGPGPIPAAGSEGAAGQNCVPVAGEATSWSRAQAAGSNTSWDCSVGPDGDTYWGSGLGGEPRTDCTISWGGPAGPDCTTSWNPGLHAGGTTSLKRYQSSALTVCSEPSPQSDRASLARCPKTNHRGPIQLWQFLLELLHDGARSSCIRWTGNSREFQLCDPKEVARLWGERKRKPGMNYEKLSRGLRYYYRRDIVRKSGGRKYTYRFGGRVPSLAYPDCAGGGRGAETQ
# How it was run: as §1
# ELF3 = biological target: T11, ELF3 (Homo sapiens, UniProt P78545 1-371); conditions: protein: recombinant; tags: N-terminal GST; dsDNA, one strand shown
# T11 sequence: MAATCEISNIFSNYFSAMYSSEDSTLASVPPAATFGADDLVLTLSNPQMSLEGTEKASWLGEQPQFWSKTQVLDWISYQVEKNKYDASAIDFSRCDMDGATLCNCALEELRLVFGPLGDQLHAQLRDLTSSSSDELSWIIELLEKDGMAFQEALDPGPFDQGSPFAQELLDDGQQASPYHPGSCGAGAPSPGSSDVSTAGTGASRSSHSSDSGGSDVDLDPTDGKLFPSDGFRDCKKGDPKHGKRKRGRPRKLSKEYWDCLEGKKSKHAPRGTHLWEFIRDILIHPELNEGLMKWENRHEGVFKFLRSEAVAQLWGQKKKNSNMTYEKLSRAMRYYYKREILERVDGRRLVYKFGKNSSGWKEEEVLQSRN
# How it was run: as §1
# CRX = CRX (Homo sapiens, UniProt O43186 1-299); conditions: protein: recombinant; tags: N-terminal GST; dsDNA, one strand shown
# How it was run: as §1
# ETV1 = ETV1 (Homo sapiens, UniProt P50549 1-477); conditions: protein: recombinant; tags: N-terminal GST; dsDNA, one strand shown
# How it was run: as §1
# Chain of ELF4 (Q99607 whole entry): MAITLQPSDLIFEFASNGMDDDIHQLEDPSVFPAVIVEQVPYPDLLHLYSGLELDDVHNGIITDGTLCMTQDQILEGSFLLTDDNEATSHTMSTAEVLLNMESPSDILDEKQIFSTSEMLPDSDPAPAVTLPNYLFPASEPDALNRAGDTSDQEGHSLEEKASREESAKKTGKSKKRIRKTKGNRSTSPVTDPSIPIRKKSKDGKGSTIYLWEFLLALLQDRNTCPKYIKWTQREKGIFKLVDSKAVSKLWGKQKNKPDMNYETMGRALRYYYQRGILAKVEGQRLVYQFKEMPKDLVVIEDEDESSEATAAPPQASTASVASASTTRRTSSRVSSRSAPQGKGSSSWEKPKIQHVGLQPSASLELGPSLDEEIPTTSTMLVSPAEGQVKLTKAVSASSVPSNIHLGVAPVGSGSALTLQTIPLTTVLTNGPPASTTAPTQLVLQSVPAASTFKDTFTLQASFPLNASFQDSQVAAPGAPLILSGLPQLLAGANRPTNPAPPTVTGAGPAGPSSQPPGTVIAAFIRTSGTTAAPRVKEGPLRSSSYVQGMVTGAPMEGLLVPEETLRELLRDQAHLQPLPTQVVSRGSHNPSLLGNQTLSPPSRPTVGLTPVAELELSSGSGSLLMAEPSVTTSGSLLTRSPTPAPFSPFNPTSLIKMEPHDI
# Chain of ETV1 (P50549 whole entry): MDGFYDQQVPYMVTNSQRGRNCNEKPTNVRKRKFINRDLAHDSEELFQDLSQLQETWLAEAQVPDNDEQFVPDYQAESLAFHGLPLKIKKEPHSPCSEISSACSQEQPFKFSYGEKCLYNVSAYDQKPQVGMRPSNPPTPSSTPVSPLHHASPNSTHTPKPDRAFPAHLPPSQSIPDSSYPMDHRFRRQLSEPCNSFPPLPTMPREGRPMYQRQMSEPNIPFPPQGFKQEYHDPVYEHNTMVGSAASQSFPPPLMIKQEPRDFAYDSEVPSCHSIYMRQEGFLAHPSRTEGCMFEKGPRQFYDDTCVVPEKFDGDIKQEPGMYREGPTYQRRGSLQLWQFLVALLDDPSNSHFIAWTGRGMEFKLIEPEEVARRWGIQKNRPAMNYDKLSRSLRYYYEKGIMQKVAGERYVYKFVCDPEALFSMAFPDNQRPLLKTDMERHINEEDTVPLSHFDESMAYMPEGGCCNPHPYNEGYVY
# Chain of ETV5 (P41161 whole entry): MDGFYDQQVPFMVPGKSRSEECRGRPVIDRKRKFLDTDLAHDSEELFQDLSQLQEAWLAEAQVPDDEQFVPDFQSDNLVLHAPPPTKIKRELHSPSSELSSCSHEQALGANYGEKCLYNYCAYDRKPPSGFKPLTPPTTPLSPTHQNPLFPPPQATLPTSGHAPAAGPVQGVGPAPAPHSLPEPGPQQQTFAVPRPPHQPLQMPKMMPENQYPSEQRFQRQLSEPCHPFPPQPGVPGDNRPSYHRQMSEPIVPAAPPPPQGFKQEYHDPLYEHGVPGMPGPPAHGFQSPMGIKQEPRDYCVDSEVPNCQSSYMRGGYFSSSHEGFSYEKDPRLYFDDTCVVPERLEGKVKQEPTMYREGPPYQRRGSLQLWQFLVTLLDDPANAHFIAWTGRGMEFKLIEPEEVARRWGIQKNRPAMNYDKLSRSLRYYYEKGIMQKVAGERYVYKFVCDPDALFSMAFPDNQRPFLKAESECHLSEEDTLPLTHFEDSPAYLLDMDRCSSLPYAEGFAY
# Chain of ELF1 (P32519 whole entry): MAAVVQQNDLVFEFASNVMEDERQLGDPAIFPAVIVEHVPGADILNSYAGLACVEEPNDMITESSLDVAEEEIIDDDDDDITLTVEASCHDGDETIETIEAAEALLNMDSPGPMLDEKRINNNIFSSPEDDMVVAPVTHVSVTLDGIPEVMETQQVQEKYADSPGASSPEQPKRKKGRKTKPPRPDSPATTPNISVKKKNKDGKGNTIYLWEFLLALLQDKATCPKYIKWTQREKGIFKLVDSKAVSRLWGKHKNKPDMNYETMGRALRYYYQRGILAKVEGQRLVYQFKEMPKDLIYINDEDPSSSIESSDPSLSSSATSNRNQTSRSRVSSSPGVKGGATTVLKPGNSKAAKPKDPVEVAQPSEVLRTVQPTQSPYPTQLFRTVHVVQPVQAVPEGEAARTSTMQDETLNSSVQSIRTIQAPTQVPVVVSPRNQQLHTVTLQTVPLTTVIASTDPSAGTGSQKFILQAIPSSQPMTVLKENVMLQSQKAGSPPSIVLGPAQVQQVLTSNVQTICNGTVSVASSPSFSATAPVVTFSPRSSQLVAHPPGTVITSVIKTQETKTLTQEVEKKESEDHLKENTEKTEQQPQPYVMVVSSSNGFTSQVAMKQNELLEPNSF
# Chain of HSF1 (Q00613 whole entry): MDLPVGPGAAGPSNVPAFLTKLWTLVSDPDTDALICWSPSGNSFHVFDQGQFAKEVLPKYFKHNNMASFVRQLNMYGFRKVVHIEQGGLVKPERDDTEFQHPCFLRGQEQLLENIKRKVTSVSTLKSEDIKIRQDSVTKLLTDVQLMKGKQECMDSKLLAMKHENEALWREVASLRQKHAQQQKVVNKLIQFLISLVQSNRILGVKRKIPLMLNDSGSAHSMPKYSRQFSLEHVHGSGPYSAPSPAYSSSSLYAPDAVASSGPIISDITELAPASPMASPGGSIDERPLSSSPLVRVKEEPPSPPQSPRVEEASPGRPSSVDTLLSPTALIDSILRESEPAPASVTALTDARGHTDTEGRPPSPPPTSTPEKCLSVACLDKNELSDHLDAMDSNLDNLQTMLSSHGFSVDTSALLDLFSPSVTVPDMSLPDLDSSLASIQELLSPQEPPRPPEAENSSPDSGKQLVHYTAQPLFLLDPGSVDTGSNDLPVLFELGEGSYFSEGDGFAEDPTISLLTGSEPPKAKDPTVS
# Chain of SPIB (Q01892 whole entry): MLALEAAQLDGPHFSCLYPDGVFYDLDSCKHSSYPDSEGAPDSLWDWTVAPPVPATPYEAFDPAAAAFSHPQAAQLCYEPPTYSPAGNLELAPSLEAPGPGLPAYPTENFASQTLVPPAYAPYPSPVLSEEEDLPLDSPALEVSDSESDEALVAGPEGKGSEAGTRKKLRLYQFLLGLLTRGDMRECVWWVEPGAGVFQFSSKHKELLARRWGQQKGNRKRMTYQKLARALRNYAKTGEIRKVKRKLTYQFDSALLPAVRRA
# Chain of CRX (O43186 whole entry): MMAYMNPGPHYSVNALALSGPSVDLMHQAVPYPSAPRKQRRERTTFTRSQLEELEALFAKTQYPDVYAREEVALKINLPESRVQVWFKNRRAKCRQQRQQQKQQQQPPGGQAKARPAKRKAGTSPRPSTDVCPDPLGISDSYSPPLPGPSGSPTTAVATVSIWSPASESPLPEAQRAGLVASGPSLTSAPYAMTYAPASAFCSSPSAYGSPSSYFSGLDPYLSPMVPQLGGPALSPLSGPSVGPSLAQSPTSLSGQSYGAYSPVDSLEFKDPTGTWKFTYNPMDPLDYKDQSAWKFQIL
sequence,measurement,setting,value
CTCTTC,binding signal,FLI1,"1.62 fold enrichment (6-mer frequency, TF over GST control)"
same,binding signal,ELK1,"1.64 fold enrichment (6-mer frequency, TF over GST control)"
same,binding signal,GABPA,"1.66 fold enrichment (6-mer frequency, TF over GST control)"
same,binding signal,ERG,"1.71 fold enrichment (6-mer frequency, TF over GST control)"
same,binding signal,ELF1,"1.66 fold enrichment (6-mer frequency, TF over GST control)"
same,binding signal,EHF,"1.69 fold enrichment (6-mer frequency, TF over GST control)"
same,binding signal,SPI1,"1.6 fold enrichment (6-mer frequency, TF over GST control)"
same,binding signal,SPIB,"1.84 fold enrichment (6-mer frequency, TF over GST control)"
same,binding signal,ELK3,"1.66 fold enrichment (6-mer frequency, TF over GST control)"
same,binding signal,FEV,"1.73 fold enrichment (6-mer frequency, TF over GST control)"
same,binding signal,ETV5,"1.76 fold enrichment (6-mer frequency, TF over GST control)"
same,binding signal,HSF1,"1.25 fold enrichment (6-mer frequency, TF over GST control)"
same,binding signal,SPIC,"1.69 fold enrichment (6-mer frequency, TF over GST control)"
same,binding signal,ELF4,"1.68 fold enrichment (6-mer frequency, TF over GST control)"
same,binding signal,ELK4,"1.66 fold enrichment (6-mer frequency, TF over GST control)"
same,binding signal,ETV2,"1.71 fold enrichment (6-mer frequency, TF over GST control)"
same,binding signal,ELF3,"1.67 fold enrichment (6-mer frequency, TF over GST control)"
same,binding signal,CRX,"1.21 fold enrichment (6-mer frequency, TF over GST control)"
same,binding signal,ETV1,"1.71 fold enrichment (6-mer frequency, TF over GST control)"
